# The list is not random: actives were taken first. Their share in the collection is about 9.2%.
# SMN2 splice up = enhancers of SMN2 splice variant expression | HEK293 SMN2-luciferase splicing reporter, luminescence, 30-36 h | Potency, µM (top dose mostly 46.1 µM), inactives show top-dose activity change, positive = activation, actives largely listed as activators | actives 2.8% (n = 210,000) | AID 1458; note: % of control where 0% means no effect; nearly all actives have a fitted effect of over 55% in size
#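 qHTS luciferase splicing reporter: luminescence rises when SMN2 exon 7 is included in transfected HEK293 cells. Compound exposure lasted 30-36 h at 37C, with 4.5 mM final sodium butyrate as control, followed by a ONE-Glo read.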
# Rab9 prom act = activators of Rab9 promoter | Potency, µM (highest dose often 9.22 µM), for inactives: at the highest dose activation, negative = inhibition, most hits filed as activators | Huh7 Rab9 promoter-luciferase reporter, luminescence, 24 h | actives 2.8% (n = 320,000); note: % of control where 0% means no effect; nearly all actives have a fitted effect of over 60% in size
#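 Promoter activation is measured as luciferase luminescence in Huh7 cells stably transfected with a Rab9 promoter–luciferase construct, following 24 h compound exposure at 37 °C and 10 min reagent incubation at ambient temperature.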
# FLuc counter = inhibits or activates purified firefly luciferase, miR-21 counter-screen | actives 6.9% (n = 360,000) | P08659 | purified FLuc, Km substrates, luminescence inhibition | Potency, µM (titrated, usually from 57.5 µM), without a hit: top-dose activity change, negative = inhibition, usual class: inhibitors;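 note: plate controls were vehicle for no effect and reference inhibitor for full effect; nearly all actives have a fitted effect of over 55% in size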
#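 Purified P. pyralis luciferase (10nM final) with 10uM D-luciferin and 10uM ATP (Km levels) in 50mM Tris acetate pH 7.5, 10mM Mg acetate, 0.01% Tween-20, 0.05% BSA; qHTS 6-point titration, ~60 µM downward; luminescence read.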
# ELG1 genotox = genotoxicity induction in ELG1-luciferase HEK293T cells; HEK293T ELG1-luciferase reporter, luminescence, 16 h; Potency, µM (top dose mostly 46 µM), without a hit: at the top dose activity change, positive = activation, hits mostly activators; actives 1.3% (n = 330,000); AID 504466; note: % of control where 0% means no effect; nearly all actives have a fitted effect of over 60% in size
#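 Reporter readout depends on ELG1 protein level, which increases with genetic stress. After 16 hr compound exposure at 37 °C, luciferase activity was quantified using ONE-Glo.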
# ELG1 repair inh = blocks ELG1-dependent DNA repair in HEK293T cells | Potency, µM (series often up to 46.1 µM), for the others: top-dose activity change, negative = inhibition, usual class: inhibitors | actives 2.3% (n = 330,000) | HEK293T ELG1-luciferase reporter, luminescence, 16 h; DNA damage induced by 5-fluorouridine; note: % is set by controls: 0 for no effect and ±100 for the full control effect; nearly all actives have a fitted effect of over 55% in size
#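 Reporter activity after DNA damage by 5-fluorouridine is monitored. Compound-treated cells incubate 16 hr at 37 °C, then ONE-Glo is added for 30 min before luminescence reading.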
# NPC1 prom act = NPC1 promoter activation; actives 2.4% (n = 320,000); Potency, µM (series often up to 9.22 µM), for inactives: at the highest dose activation, hits mostly activators; Huh7 NPC1 promoter luciferase reporter, 24 h; note: % of control where 0% means no effect; nearly all actives have a fitted effect of over 60% in size
#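 Luminescence read-out of NPC1 promoter-driven luciferase in stably transfected Huh7 cells; compounds delivered in DMSO and left 24 h at 37C, 5% CO2, qHTS titration format.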
# ELG1 FLuc counter = luciferase inhibition in cell-free luciferin readout for ELG1 hits; shares compounds with ELG1 repair inh; cell-free firefly luciferase luminescence counter-screen, ViewLux; Potency, µM (top dose mostly 46.1 µM), inactives show at the highest dose activity change, negative = inhibition, actives largely listed as inhibitors; actives 3% (n = 350); AID 624247; note: % is set by controls: 0 for no effect and ±100 for the full control effect
# ELG1 Luc conf = inhibits ELG1-dependent DNA repair in HEK293T cells, confirmed. shares compounds with ELG1 repair inh. HEK293T ELG1-luciferase levels, luminescence; cells co-treated with 5-fluorouridine. Potency, µM (titrated, usually from 46.1 µM), for inactives: top-dose activity change, negative = inhibition, actives largely listed as inhibitors. actives 68% (n = 670). AID 624248; note: % is set by controls: 0 for no effect and ±100 for the full control effect; nearly all actives have a fitted effect of over 55% in size
# ELG1-Luc MMS = MMS-stimulated human ELG1 repair inhibition, confirmed; shares compounds with ELG1 repair inh; HEK293T luciferase-tagged ELG1 level, MMS stimulated; Potency, µM (doses to about 46.1 µM), inactives show top-dose activity change, negative = inhibition, actives largely listed as inhibitors; actives 53% (n = 670); AID 624249; note: % is set by controls: 0 for no effect and ±100 for the full control effect; nearly all actives have a fitted effect of over 60% in size
# ELG1 5-FU = confirmation of ELG1 repair inhibitors: viability with 5FU; shares compounds with ELG1 repair inh; 670 tested, under 10 active; AID 624250; cell viability with 5-FU, ELG1-dependent repair; Potency, µM (highest dose often 46.1 µM), for the others: top-dose activity change, negative = viability loss, actives largely listed as cytotoxic;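 note: ELG1-luc HEK293T cells cotreated with 5-fluorouridine at 10 µM final; viability measured 16 h after compound addition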
# ELG1 MMS viab = confirmation of ELG1 repair inhibitors: viability with MMS. shares compounds with ELG1 repair inh. Cell viability with MMS, ELG1-dependent DNA repair. Potency, µM (titrated, usually from 46.1 µM), for the others: top-dose activity change, negative = viability loss, hits mostly cytotoxic. actives 33% (n = 670). AID 624251;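 note: ELG1-luc HEK293T cells co-treated with 10 µM MMS; viability read 16 h after compound addition; % is set by controls: 0 for no effect and ±100 for the full control effect; nearly all actives have a fitted effect of over 60% in size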
# Cell viab unstim = unstimulated viability counter-screen for ELG1 repair hits; cell viability counter-screen, unstimulated, luminescence; actives 8% (n = 900); shares compounds with ELG1 repair inh; AID 624252; Potency, µM (titrated, usually from 45.9 µM), inactives show top-dose activity change, negative = loss of viability, actives largely listed as cytotoxic;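 note: compound exposure lasted 16 hours before reading; % is set by controls: 0 for no effect and ±100 for the full control effect; nearly all actives have a fitted effect of over 55% in size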
# FLuc enzyme = inhibits purified firefly luciferase, counter-screen for ELG1 hits | shares compounds with ELG1 repair inh | purified firefly luciferase, luminescence counter-screen | Potency, µM (doses to about 57.5 µM), for inactives: top-dose activity, negative = inhibition, actives largely listed as inhibitors | actives 10% (n = 350); note: % is set by controls: 0 for no effect and ±100 for the full control effect
# Active calls of the source: *; ? = inconclusive; / = not tested or not shown; ! = not active in a repeat; [ ] = another dose, or the depositor's remark. Calls come from the whole dose curve; as a rule, active = well fitted curve in the direction sought with a large enough effect; inconclusive = small, poorly fitted or top-dose-only effect, or another doubt; inactive = no such curve, though single readings can be large; an effect the other way counts as inactive or inconclusive. Potency is the fitted concentration of half-maximal effect.
SMILES,SMN2 splice up,Rab9 prom act,FLuc counter,ELG1 genotox,ELG1 repair inh,NPC1 prom act,ELG1 Luc conf,ELG1-Luc MMS,ELG1 5-FU,ELG1 MMS viab,Cell viab unstim,others
CCN(CC)C1=CC(=[N+]2CCCC2)CC(C)(C)C1,-72%,-38%,-1%,0%,-15%,-27%,/,/,/,/,/,
O=C(c1ccc(-n2cncn2)c([N+](=O)[O-])c1)N1CCN(S(=O)(=O)c2ccc(Cl)cc2)CC1,/,-3%,4%,-8%,-13%,-1%,/,/,/,/,/,
CCCN1CCN(C(=O)C2CCN(c3ncnc4c3nc3n4CCCCC3)CC2)CC1,/,-3%,4%,0%,-8%,-2%,-28%,?,-8%,?,-16%,ELG1 FLuc counter=65%;FLuc enzyme=-2%
Cn1cccc1/C=N\NC(=O)Cc1ccc(Br)c2ccccc12,-59%,-12%,-13%,-6%,3.7µM*,-14%,?,7.9µM*,-13%,7.9µM*,?,
O=c1c2ccccc2oc2ccc(-c3ccc4cc[nH]c4c3)cc12,/,/,/,?,?,/,/,/,/,/,?,ELG1 FLuc counter=94%;FLuc enzyme=0.41µM*
CN(C)CCCSc1nc2ccccc2[nH]1,-12%[9.22 µM],/,/,/,/,/,/,/,/,/,/,
CCCC(=O)OC1CC(C)N(C(=O)c2ccccc2)c2ccc(C)cc21 (configuration not stated),-87%,0%,1%,3%,?,-8%,/,/,/,/,/,
COc1cc2nc3c(c([Si](C)(C)C(C)(C)C)c2cc1OC)Cn1c-3cccc1=O,4%,/,/,/,/,/,/,/,/,/,/,
COc1cccc(-c2nc(CS(=O)(=O)CC(=O)NCCc3ccccc3)c(C)o2)c1,/,-3%,-1%,-4%,4.6µM*,3%,?,-4%,?,-1%,-9%,
CC(C)C[C@H](NC(=O)c1nc[nH]c1C(=O)NCc1ccc(CNC(=O)OC(C)(C)C)cc1)C(=O)OC(C)(C)C,/,0%,1%,-7%,?,-3%,/,/,/,/,/,
COc1ccc(OC)c(NC(=O)COC(=O)CN2C(=O)NC3(CCCC3)C2=O)c1,/,-2%,-3%,0%,19%,1%,/,/,/,/,/,
Cc1cccc(-n2c(CCN3C(=O)c4ccccc4C3=O)nc3ccccc3c2=O)n1,2%,-2%,-1%,-4%,-3%,6%,/,/,/,/,/,
O=C(NCCc1csc(-c2cccnc2)n1)c1cccs1,-1%,2%,?,-4%,?,0%,/,/,/,/,/,
COc1ccc(-c2nc3ccc(C(=O)NCC(OC)OC)cc3nc2-c2ccc(OC)c(OC)c2)cc1OC,/,4%,0%,1%,1µM*,-3%,0.71µM*,8%,?,?,2%,
CCOC(=O)C1CCN(c2cc3c(cc2NC(=O)c2ccc(F)cc2)n(C)c(=O)n3C)CC1,/,11%,5%,-7%,2.3µM*,17%,2.5µM*,14µM*,?,25µM*,25µM*!,ELG1 FLuc counter=-12%;FLuc enzyme=-3%
CCN(CC(O)CON=C1c2ccccc2-c2ccccc21)S(=O)(=O)c1ccc(C)cc1 (configuration not stated),-17%,2%,0%,-6%,-29%,-2%,/,/,/,/,/,
O=C(COC(=O)c1cccnc1Cl)c1ccc(Cl)s1,/,/,/,-1%,4%,/,/,/,/,/,/,
Nc1nc(Br)c2c(F)cccc2c1-c1ccccc1,-1%,-2%,-12%,0%,14%,-3%,/,/,/,/,/,
COc1cc(OC)c2c(-c3cccc(-c4ccc(N(C)C)cc4)c3)cc(=O)oc2c1,/,/,/,2.6µM*,?,/,/,/,/,/,-13%,
CC(=O)NC1(NC(C)=O)CCN(C)CC1,/,-4%,-1%,-2%,6%,-4%,/,/,/,/,/,
O=C(CCC1CCCCC1=O)c1ccccc1 (configuration not stated),-9%,11%,?,2%,?,10%,/,/,/,/,/,
Cc1ccc2c(c1)nnn2C1CCN(S(=O)(=O)c2ccc(C(=O)NC3CCCC3)cc2)CC1,5%,-10%,5%,-8%,4.5µM*,-2%,3.1µM*,?,?,?,?,
Cc1cn(C2OC(COC(=O)c3ccccc3)C(OC(=O)c3ccccc3)C2OC(=O)c2ccccc2)c(=O)[nH]c1=O (configuration not stated),16%,2%,-2%,-3%,4.6µM*,4%,3.1µM*,-19%,?,?,6%,
CC(C)C(=O)Nc1cccc(NC(=O)c2ccc(Cl)cc2Cl)c1,9%,-3%,?,1%,-20%,-1%,/,/,/,/,/,
O=C(/C=C\c1cn(-c2ccccc2)nc1-c1ccc2c(c1)OCCO2)N1CCOCC1,-15%,-3%,-17%,-13%,3.3µM*,-3%,1.6µM*,?,?,?,-8%,
OCCC#Cc1ccc(CN2CCN(C3CCCCC3)C(CCO)C2)cc1 (configuration not stated),/,-5%,-2%,1%,10%,0%,/,/,/,/,/,
CC[n+]1c(C)cc(C)n1-c1ccccc1,-25%,-2%,3%,1%,-9%,-6%,/,/,/,/,/,
